Targets with the largest changes are over-represented here; the source holds about 21,000 in all.
Compound: CC1Cc2ccccc2N1C(=O)C1CCCN(C1)C(=O)CCl (mixture of isomers) [TRIM25 ligand 11 (diastereomer mixture)]
Test: probe-labelled cysteine peptide fold change vs DMSO (competition) (log2 fold change); higher = less target engagement (more negative = stronger competition)
Settings: THP-1, incubation time: 4 h
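Further: competitive chemoproteomic profiling in live THP-1 cells with an iodoacetamide desthiobiotin (IA-DTB) probe, comparing probe-labelled peptide intensities in compound-treated cells against DMSO-treated controls.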

Chain of UniProt Q9NS73 (Q9NS73 whole entry): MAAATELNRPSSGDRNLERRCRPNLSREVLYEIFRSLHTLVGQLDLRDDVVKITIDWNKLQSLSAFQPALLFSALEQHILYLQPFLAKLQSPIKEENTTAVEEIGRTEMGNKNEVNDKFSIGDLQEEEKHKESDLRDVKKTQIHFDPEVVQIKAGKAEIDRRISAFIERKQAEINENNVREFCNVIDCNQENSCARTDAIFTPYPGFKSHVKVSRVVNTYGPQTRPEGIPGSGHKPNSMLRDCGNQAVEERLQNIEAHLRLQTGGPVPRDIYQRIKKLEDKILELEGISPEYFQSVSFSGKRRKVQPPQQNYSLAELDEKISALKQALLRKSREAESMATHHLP
Chain of UniProt Q07820 (Q07820 whole entry, looked up): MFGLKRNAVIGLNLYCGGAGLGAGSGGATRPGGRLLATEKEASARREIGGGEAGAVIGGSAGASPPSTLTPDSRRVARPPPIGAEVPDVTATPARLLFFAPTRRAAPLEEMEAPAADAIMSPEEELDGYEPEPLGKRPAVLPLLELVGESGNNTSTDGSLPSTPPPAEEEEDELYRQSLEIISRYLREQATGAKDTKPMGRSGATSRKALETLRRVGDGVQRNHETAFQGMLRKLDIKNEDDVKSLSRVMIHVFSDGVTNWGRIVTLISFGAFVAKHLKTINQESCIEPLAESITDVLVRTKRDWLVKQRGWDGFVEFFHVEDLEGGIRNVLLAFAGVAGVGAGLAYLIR
Chain of UniProt Q13724 (Q13724 whole entry, looked up): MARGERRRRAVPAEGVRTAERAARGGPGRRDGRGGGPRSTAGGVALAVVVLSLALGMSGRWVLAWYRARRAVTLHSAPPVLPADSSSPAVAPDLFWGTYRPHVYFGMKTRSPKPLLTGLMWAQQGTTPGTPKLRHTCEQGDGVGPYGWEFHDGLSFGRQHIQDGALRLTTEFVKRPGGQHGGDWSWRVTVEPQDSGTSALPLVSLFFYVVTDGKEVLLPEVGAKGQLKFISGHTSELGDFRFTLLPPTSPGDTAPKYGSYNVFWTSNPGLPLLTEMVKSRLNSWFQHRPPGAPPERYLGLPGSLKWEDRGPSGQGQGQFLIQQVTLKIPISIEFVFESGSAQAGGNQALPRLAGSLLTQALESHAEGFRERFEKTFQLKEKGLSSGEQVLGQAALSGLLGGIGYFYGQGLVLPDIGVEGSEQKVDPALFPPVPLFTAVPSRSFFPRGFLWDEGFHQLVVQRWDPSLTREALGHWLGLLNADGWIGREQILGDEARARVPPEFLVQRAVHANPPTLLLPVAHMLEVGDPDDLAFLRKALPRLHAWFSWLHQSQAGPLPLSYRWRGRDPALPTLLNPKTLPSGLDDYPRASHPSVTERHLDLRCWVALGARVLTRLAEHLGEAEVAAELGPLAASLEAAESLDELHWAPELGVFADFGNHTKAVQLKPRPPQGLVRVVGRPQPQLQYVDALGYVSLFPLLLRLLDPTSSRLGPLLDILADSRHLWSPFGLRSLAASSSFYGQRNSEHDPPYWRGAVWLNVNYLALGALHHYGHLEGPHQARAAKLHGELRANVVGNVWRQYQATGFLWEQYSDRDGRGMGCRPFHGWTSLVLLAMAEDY
Chain of UniProt Q14566 (Q14566 whole entry, looked up): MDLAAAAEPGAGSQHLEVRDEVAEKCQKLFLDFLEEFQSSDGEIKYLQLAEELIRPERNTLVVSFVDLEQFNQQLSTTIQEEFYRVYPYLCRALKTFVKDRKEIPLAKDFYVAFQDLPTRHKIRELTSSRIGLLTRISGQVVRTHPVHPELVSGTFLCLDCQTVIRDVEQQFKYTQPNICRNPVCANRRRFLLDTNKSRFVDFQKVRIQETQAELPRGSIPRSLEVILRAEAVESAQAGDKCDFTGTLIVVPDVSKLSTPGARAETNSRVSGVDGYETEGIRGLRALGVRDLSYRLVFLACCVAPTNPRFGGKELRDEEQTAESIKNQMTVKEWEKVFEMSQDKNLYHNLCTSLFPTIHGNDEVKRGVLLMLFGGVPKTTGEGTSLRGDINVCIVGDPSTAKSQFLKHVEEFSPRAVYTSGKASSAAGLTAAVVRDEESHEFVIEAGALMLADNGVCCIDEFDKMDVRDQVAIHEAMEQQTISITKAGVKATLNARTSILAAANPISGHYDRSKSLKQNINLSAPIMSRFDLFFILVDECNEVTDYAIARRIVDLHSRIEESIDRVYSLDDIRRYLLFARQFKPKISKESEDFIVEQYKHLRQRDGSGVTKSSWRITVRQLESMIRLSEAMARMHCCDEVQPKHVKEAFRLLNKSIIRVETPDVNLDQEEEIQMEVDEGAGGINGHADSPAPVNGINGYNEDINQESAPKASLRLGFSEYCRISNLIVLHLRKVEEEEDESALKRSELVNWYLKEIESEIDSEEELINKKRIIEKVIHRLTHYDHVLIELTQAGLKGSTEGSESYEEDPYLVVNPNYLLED
Chain of UniProt Q9H081 (Q9H081 whole entry): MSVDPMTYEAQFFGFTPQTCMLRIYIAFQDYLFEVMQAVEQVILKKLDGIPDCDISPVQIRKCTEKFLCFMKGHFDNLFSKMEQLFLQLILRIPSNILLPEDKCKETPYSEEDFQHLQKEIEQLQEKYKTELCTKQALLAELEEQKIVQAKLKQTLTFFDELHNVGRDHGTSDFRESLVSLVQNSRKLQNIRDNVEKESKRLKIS
Chain of UniProt Q9UBG0 (Q9UBG0 whole entry, looked up): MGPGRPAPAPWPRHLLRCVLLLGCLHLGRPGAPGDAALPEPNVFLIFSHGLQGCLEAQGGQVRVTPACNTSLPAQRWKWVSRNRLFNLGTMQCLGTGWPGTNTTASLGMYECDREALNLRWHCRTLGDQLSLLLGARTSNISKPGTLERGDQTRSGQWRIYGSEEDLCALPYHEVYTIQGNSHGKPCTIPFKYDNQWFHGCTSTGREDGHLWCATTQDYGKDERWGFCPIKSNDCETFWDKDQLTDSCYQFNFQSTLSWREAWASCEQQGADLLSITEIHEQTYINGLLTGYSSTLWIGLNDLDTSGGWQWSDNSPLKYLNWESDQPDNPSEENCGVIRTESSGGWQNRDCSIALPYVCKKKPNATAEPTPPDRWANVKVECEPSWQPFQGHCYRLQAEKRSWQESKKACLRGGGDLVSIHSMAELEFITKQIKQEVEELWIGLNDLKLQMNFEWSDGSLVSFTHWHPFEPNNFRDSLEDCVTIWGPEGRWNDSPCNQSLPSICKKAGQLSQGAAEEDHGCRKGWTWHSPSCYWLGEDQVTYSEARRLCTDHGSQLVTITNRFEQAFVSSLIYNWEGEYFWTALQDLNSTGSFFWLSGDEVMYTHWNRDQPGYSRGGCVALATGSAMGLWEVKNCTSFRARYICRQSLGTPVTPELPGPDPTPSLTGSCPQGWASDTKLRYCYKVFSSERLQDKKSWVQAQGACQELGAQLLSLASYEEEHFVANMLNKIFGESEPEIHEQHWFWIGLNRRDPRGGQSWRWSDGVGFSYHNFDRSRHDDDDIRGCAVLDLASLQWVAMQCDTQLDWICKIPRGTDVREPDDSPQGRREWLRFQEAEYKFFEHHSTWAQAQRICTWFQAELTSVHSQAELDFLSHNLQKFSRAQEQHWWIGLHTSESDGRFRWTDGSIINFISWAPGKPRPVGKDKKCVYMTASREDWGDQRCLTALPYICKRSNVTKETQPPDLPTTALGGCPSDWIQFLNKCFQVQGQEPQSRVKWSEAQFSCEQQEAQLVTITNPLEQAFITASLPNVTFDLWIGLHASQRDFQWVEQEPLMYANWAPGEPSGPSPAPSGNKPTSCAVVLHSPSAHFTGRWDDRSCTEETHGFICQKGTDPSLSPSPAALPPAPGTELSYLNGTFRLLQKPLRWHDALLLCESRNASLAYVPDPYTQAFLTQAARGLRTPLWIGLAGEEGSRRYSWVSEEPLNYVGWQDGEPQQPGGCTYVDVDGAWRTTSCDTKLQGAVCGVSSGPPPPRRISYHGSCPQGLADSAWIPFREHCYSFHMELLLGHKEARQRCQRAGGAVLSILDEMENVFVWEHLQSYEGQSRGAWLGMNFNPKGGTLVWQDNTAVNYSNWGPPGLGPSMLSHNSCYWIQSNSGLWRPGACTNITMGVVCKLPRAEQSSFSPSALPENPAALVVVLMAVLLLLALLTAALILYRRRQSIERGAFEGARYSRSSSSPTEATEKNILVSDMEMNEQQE
Chain of UniProt Q96S97 (Q96S97 whole entry, looked up): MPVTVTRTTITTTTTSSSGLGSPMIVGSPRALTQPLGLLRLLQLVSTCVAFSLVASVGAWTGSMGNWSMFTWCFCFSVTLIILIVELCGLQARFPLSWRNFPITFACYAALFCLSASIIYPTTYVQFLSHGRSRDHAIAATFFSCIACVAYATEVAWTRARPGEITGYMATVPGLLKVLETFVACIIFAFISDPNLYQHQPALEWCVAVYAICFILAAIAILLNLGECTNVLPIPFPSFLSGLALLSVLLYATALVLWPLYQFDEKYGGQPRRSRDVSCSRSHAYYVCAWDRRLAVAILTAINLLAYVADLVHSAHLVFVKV
Chain of UniProt O14880 (O14880 whole entry, looked up): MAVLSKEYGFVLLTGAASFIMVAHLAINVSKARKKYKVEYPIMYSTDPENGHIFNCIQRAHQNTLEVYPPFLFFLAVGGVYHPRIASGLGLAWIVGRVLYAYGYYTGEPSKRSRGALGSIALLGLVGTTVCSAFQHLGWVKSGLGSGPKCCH

Target	probe-labelled cysteine peptide fold change (10 µM)	probe-labelled cysteine peptide fold change (50 µM)
MDN1_Q9NU22_4604_HLFFSQSCSLLVR (UniProt Q9NU22)	0.142	0.423
MOGS_Q13724_137_HTCEQGDGVGPYGWEFHDGLSFGR (UniProt Q13724)	-0.0183	-0.127
MTA2_O94776_106_CSVTLLNETDILSQYLEK (UniProt O94776)	0.0256	0.178
MIS12_Q9H081_133_YKTELCTK (UniProt Q9H081)	-0.0461	0.0357
MRE11_P49959_249_HGSTNFIPEQFLDDFIDLVIWGHEHECK (UniProt P49959)	-0.0677	-0.0212
MATR3_P43243_821_NTHCSSLPHYQK (UniProt P43243)	0.121	-0.196
MYADM_Q96S97_279_SRDVSCSR (UniProt Q96S97)	1.04	1.29
MCM6_Q14566_351_NLYHNLCTSLFPTIHGNDEVK (UniProt Q14566)	0.107	0.0102
MCL1_Q07820_286_TINQESCIEPLAESITDVLVR (UniProt Q07820)	-0.36	-0.583
MGST3_O14880_56_YKVEYPIMYSTDPENGHIFNCIQR (UniProt O14880)	0.0746	-0.113
MATR3_P43243_230_CRDDSFFGETSHNYHK (UniProt P43243)	0.0188	-0.0509
MRC2_Q9UBG0_213_EDGHLWCATTQDYGKDER (UniProt Q9UBG0)	-0.0873	-0.0151
MBIP_Q9NS73_243_DCGNQAVEER (UniProt Q9NS73)	-0.0155	-0.0072
MDN1_Q9NU22_882_LFACMNPATDVGKR (UniProt Q9NU22)	-0.0968	-0.078
